Bioassay records from PubChem.
FECH block: inhibitors of human ferrochelatase; P22830; purified FECH, Ni-mesoporphyrin absorbance 550 nm; calls only at 10 µM (by protocol); actives 3.3% (n = 20,000);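 active = enzyme reaction rate more than 3 SD below the solvent-only control wells on the same plate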;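 note: lower slope than DMSO wells means FECH inhibition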
Target sequence (P22830 whole entry, looked up): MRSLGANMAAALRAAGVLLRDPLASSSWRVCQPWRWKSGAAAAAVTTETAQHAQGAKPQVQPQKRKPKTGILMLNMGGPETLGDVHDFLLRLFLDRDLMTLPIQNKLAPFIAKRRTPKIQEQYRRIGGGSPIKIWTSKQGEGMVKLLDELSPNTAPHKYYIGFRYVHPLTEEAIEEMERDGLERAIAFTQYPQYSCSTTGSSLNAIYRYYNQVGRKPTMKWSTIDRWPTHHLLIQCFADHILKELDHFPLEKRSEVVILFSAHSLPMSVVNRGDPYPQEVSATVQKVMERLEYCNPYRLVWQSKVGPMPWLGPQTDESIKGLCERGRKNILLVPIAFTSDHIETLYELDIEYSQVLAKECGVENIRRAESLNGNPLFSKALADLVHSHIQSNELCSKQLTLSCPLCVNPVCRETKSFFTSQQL
An asterisk follows results filed as active. This is one part of a sample in which hits are shown more often than they occur.

For O=C1CC(c2ccc(-n3cncn3)cc2)c2cn[nH]c2N1 (centres undefined) the results were FECH block inactive.
COc1cccc(NCc2nc3nc4c(c(=O)n3[nH]2)CCC4)c1 was read as FECH block active.
For O=C(NCCc1c[nH]c2ccccc12)c1nc[nH]c1C(=O)NCc1ccccn1 the results were FECH block inactive.
`CC(C(=O)NC1CCCC1)N1CCC(O)(CN2CCCC2)CC1` (centres undefined) gave FECH block inactive.
COc1ccccc1NC(=O)Nc1nc(CC(=O)Nc2ccc(NC(C)=O)cc2)cs1 was read as FECH block inactive.
Screening COc1ccccc1CNC(=O)c1[nH]cnc1C(=O)NCC1CCCCC1 returned FECH block active.
For Cc1ccc(-c2cc(N3CCN(S(=O)(=O)c4ccc(Br)cc4)CC3)ncn2)cc1 the results were FECH block active.
O=C(NCc1ccccn1)c1nc[nH]c1C(=O)NCc1cccnc1 was read as FECH block active.
CCc1oc2ccccc2c1-c1nccn1CCN(C)C was read as FECH block inactive.
For FC(F)C(F)(F)CCN1CCOC(c2ccc(Cl)c(Cl)c2)C1 (centres undefined) the results were FECH block inactive.
CCOc1ccc(CC(=O)Nc2cc(C)nn2-c2ncnc3c2cnn3-c2cccc(Cl)c2)cc1 was read as FECH block inactive.
Screening COc1cccc(NCc2cc(=O)n3[nH]c(NCc4ccc(F)cc4)nc3n2)c1 returned FECH block inactive.
For CN1CCC2(CC1)CN(C(=O)CNC(N)=O)CCCN2C the results were FECH block inactive.
Screening CCOCCCNC(=O)C1c2c(n(C)c3ccccc23)SCC(=O)N1c1cccc(Cl)c1C (centres undefined) returned FECH block inactive.
For Cc1cc(=O)n2[nH]c(NCc3ccc(C(=O)Nc4ccc(C)c(C)c4)cc3)nc2n1 the results were FECH block inactive.
Screening Cc1cc(C)n2nc(CN(C(=O)c3ccc(F)cc3)c3ccccc3)nc2n1 returned FECH block inactive.
`CC(C)CC1(CO)CCCN(C(=O)CCC(=O)NC2CCCC2)C1` (centres undefined) gave FECH block inactive.
Screening Cc1ccc(-c2cc(O)c3c(c2)CN(CC2CCCN2C)CCO3)s1 (centres undefined) returned FECH block inactive.
`Cc1cccc(-c2nnc(-c3nc(NCCc4c(C)noc4C)c4ccccc4n3)o2)c1` gave FECH block inactive.
For COc1ccccc1CNC(=O)c1[nH]cnc1C(=O)NCC1CC1 the results were FECH block inactive.
COc1ccc(OC)c(C2CCN(C(=O)c3cc(C4CC4)[nH]n3)C2)c1 (centres undefined) was read as FECH block inactive.
Screening OC1C[C@H]2CC[C@@H](C1)N2c1ncnc2[nH]ccc12 (some centres undefined) returned FECH block inactive.
Screening Cc1nc2nc(-c3ccccc3)nn2c(Sc2ccccc2NC(=O)COc2ccc(Cl)cc2)c1C returned FECH block active.
For CSc1nccc(-c2ccc(Cl)cc2Cl)n1 the results were FECH block active.
Screening O=S(=O)(Cc1ccccc1)NCCn1c(-c2ccccc2)nc2cccnc21 returned FECH block inactive.
`Cc1ccc(NC(=O)CNc2nccc(-c3ccc(C)nc3C)n2)c(F)c1` gave FECH block inactive.
Screening Cc1ccc(C2=CC(c3ccccc3Cl)n3nc(NC(=O)CC(C)C)nc3N2)cc1 (centres undefined) returned FECH block active.
`CCC1CN(C(=O)Cc2nc3nc(C)cc(C)n3n2)CCN1` (centres undefined) gave FECH block inactive.
Screening Cc1ccc(C2=CC(c3c(F)cccc3Cl)n3nc(NC(=O)c4cccc(Cl)c4)nc3N2)cc1 (centres undefined) returned FECH block inactive.
For Cc1cccc(NC(=O)CN2CCCN(Cc3ccc(Cl)cc3)S2(=O)=O)c1 the results were FECH block inactive.
`CCOc1ccc(Nc2nc(N(CC)CCO)nc3c2cnn3-c2ccccc2)cc1` gave FECH block inactive.
`Cc1ccccc1OCC(=O)Nc1ccccc1Sc1c(C)c(C)nc2ncnn12` gave FECH block active.
`O=C(NCCc1csc(-c2cccnc2)n1)C1CNCCO1` (centres undefined) gave FECH block inactive.
Screening CCCc1nc2nc[nH]n2c(=O)c1NC(=O)Nc1ccc(C)c(C)c1 returned FECH block inactive.
`CCCc1nc2nc[nH]n2c(=O)c1NC(=O)Nc1ccc(Br)cc1` gave FECH block inactive.
For CCc1nc(OCC(=O)NC(C)CC)c2c(-c3ccc(F)cc3)noc2n1 (centres undefined) the results were FECH block inactive.
`CCc1cc(C(C)NS(=O)(=O)NCc2ccccc2)on1` (centres undefined) gave FECH block inactive.
For C=CCN(Cc1ncc[nH]1)Cc1ccccc1OC the results were FECH block inactive.
For COc1cccc(-c2cc(N3CCN(S(=O)(=O)c4ccc(F)cc4Cl)CC3)ncn2)c1 the results were FECH block inactive.
Screening CCOc1ccc(Br)cc1S(=O)(=O)N1CCN(c2nc(C)cc(N3CCOCC3)n2)CC1 returned FECH block inactive.
Screening CCc1c(C)nc2ncnn2c1Sc1ccc(NC(=O)c2ccc(OC)cc2)cc1 returned FECH block inactive.
Screening CCC(=O)Nc1ccccc1-c1nnc(SCC(=O)Nc2cccc(Cl)c2Cl)[nH]c1=O returned FECH block inactive.
For COc1ccc(C)cc1NC(=O)CN1c2ccc(Br)cc2-c2ccccc2S1(=O)=O the results were FECH block active.
For COc1ccc(Nc2cc(C)nc(Nc3ccc(NC(=O)c4ccc(OC)c(OC)c4)cc3)n2)cc1 the results were FECH block inactive.
COc1ccc(CN2CCCN(CC(=O)Nc3ccc(Br)cc3)S2(=O)=O)cc1 was read as FECH block inactive.
COc1cccc(CNC(=O)CN2CCCN(Cc3ccccc3Cl)S2(=O)=O)c1 was read as FECH block inactive.
Screening CCOC(=O)c1ccc(NC(=O)CN2CCCN(Cc3cccc(F)c3)S2(=O)=O)cc1 returned FECH block inactive.
Screening CCOc1ccc(NC(=O)Cn2c(=O)n(CC3CCC(C(=O)NC)CC3)c(=O)c3sccc32)cc1 (centres undefined) returned FECH block inactive.
`OCCN1CCN(c2nc(Nc3ccc(F)cc3)c3cnn(-c4ccccc4)c3n2)CC1` gave FECH block inactive.
Screening Cc1ccc(C(=O)Nc2nc3n(n2)C(c2ccccc2)C=C(c2ccccc2)N3)cc1 (centres undefined) returned FECH block inactive.
For Cc1[nH]cnc1C(=O)N1CCC(CO)(Cc2ccccc2Cl)CC1 the results were FECH block inactive.
Screening CCc1ccc(-c2cn3c(C(=O)N4[C@@H]5CC[C@H]4CNC(=O)C5)csc3n2)cc1 returned FECH block inactive.
`Cc1oc(-c2cccc(C(F)(F)F)c2)nc1Cn1ccnc1C` gave FECH block inactive.
Screening Cc1cc(Nc2ccccc2)nc(Nc2ccc(NC(=O)CCc3ccccc3)cc2)n1 returned FECH block inactive.
CCCc1cc(=O)n2[nH]c(CNc3ccc(OCC)cc3)nc2n1 was read as FECH block inactive.
`CCc1c(C)nc2ncnn2c1Sc1ccc(NS(=O)(=O)c2ccc(OC)c(OC)c2)cc1` gave FECH block inactive.
Screening CC(=O)Nc1ccc(S(=O)(=O)N2CCN(c3nc(C)cc(N4CCCC4)n3)CC2)cc1 returned FECH block inactive.
O=C(CCN1CCCCO1)NCCc1nc2ccc(Cl)cc2[nH]1 was read as FECH block inactive.
Cc1ccc(N2C(=O)CCS2(=O)=O)cc1S(=O)(=O)N1CCN(c2ccc(F)cc2)CC1 was read as FECH block active.
`Cc1ccc(N2C(=O)CCS2(=O)=O)cc1S(=O)(=O)Nc1ccccc1Oc1ccccc1` gave FECH block inactive.
